Reference: PubChem BioAssay (NCI)
Compounds without any hit were thinned out: in the full panel of roughly 83,000, 20% have a hit.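 Single-dose data. Exposure time 48 hours. Values below 10 considered active.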 The source made the active and inactive calls.

Key:
Experiment in all cases: NCI-60 one-dose screen, 48 h (100 = growth as untreated, 0 = no growth, -100 = all killed)
Settings in all cases: 10 µM unless noted
[1] = test system: SK-MEL-2 melanoma
[2] = test system: EKVX NSCLC
[3] = test system: SN12C renal
[4] = test system: UO-31 renal
[5] = test system: TK-10 renal
[6] = test system: ACHN renal
[7] = test system: CAKI-1 renal
[8] = test system: A498 renal
[9] = test system: CCRF-CEM leukemia
[10] = test system: MOLT-4 leukemia

Measured: growth

COc1ccc2[nH]c(C(=O)N3CCN(C(=O)OCc4ccc5c(Cl)cc(Cl)c(O)c5n4)CC3)cc2c1
active: [1] -77.2% | [2] -76.6% | [3] -83.8% | [4] -100% | [5] -99.2% | [6] -100% | [7] -95.6% | [8] -13.8% | [9] -9.25% | [10] -6.74%

CCN(CC)c1ccc(\C=N/N=C(N)/C(N)=N\N=C/c2ccc(N(CC)CC)cc2)cc1
inactive: [1] 97.7% | [2] 104% | [3] 105% | [4] 82.9% | [5] 113% | [6] 96.4% | [7] 88.9% | [8] 102% | [9] 89% | [10] 95.8%

N#Cc1c(-c2ccccc2)cc(-c2ccc(Nc3nc(Nc4ccc(Cl)cc4)nc(Nc4ccc(Cl)cc4)n3)cc2)nc1N
active: [2] 9.99% | [4] -82.4% | [5] -60.1% | [6] -32.5% | [9] 4.06% | [10] 4.72%
inactive: [1] 34% | [3] 50.2% | [7] 20.1% | [8] 81.8%

COC(=O)[C@@H](CCCCNC(=O)[C@]12CCC(C)(C)C[C@@H]1C1=CC[C@@H]3[C@@]4(C)C/C(=C/c5ccco5)C(=O)C(C)(C)[C@@H]4CC[C@@]3(C)[C@]1(C)CC2)NC(=O)[C@]12CCC(C)(C)C[C@@H]1C1=CC[C@@H]3[C@@]4(C)C/C(=C/c5ccco5)C(=O)C(C)(C)[C@@H]4CC[C@@]3(C)[C@]1(C)CC2
inactive: [1] 108% | [2] 105% | [3] 98.7% | [4] 79.2% | [5] 102% | [6] 107% | [7] 98.5% | [8] 116% | [9] 99.3% | [10] 97%

NC(=O)c1cccc(-n2ccc3cc(NC(=O)c4ccc(N5CCOCC5)c(C(F)(F)F)c4)ccc32)n1
inactive: [1] 71% | [2] 47.8% | [3] 73.5% | [4] 36.5% | [5] 86.9% | [6] 46.6% | [7] 39.7% | [8] 15.7% | [9] 34.4% | [10] 52.5%

C=C(C)[C@@H]1CC[C@]2(CO)CC[C@]3(C)[C@H](CC[C@@H]4[C@@]5(C)CC[C@H](NCO)C(C)(C)[C@@H]5CC[C@]43C)[C@@H]12
active: [1] -60.9% | [2] 8.09% | [3] -92.4% | [4] -99.2% | [5] -64.8% | [6] -99.2% | [7] -96.9% | [9] -9.15% | [10] -26.7%
inactive: [8] 79%

COc1ccc(OC)c(/C=N/Nc2ncnc3c2c(C)nn3C)c1
inactive: [1] 105% | [2] 94.8% | [3] 91.4% | [4] 82.9% | [5] 105% | [6] 105% | [7] 98.7% | [8] 64.4% | [9] 103% | [10] 93.9%

N#Cc1c(-c2ccccc2)cc(-c2ccccc2)n(CCCC(=O)Nc2ccccc2N)c1=O
inactive: [1] 46.4% | [2] 79.1% | [3] 70.5% | [4] 49.1% | [5] 104% | [6] 63.8% | [7] 38.2% | [9] 56.3% | [10] 47.4%
active: [8] -5.55%

CSc1nnc(-c2cc3c([nH]c4ccccc43)c(-c3cccc(O)c3)n2)n1-c1ccccc1
inactive: [1] 12.9% | [2] 45.8% | [3] 43.7% | [4] 39.7% | [5] 62.2% | [6] 36.3% | [7] 44.6% | [8] 25.5% | [9] 21.8% | [10] 26.6%

CCCOC(=O)Nc1nc2ccc(SCC(C)C)cc2s1
inactive: [1] 48.6% | [2] 52.3% | [3] 44.4% | [4] 44.8% | [5] 50.4% | [6] 51.9% | [7] 49.1% | [8] 40.8% | [9] 22.9% | [10] 33.8%

COC(=O)Nc1nc2ccc(S(=O)c3ccccc3)cc2[nH]1 (stereo not given)
inactive: [1] 48.1% | [2] 80% | [3] 82.2% | [4] 65% | [5] 92.9% | [6] 86.1% | [7] 63.2% | [8] 56.6% | [9] 66.9% | [10] 70.5%

COCCn1cc(-c2csc(-c3cn(C)c4ccc(Br)cc34)n2)c2cccnc21
inactive: [1] 65.6% | [2] 58.4% | [3] 69.1% | [4] 61.9% | [5] 61.5% | [6] 57.1% | [7] 65% | [8] 45.6% | [9] 67.4% | [10] 63.4%

Cc1[nH]c(=O)[nH]c(=O)c1Br
inactive: [1] 148% | [2] 106% | [3] 98% | [4] 105% | [5] 114% | [6] 104% | [7] 92.9% | [8] 103% | [9] 107% | [10] 94%

COc1ccc(NC2=C(I)C(=O)c3ncccc3C2=O)cc1
active: [3] -96.4% | [4] -92.6% | [6] -12.7% | [10] -31.7%
inactive: [1] 29.1% | [2] 64.8% | [5] 51.1% | [7] 24.1% | [8] 65.3% | [9] 11%

COCCn1cc(-c2nc(-c3cc4cccnc4[nH]3)cs2)c2cc(OC)ccc21
active: [5] -4.75% | [8] -0.329%
inactive: [1] 37.8% | [2] 16.9% | [3] 48.5% | [4] 10.9% | [6] 22.4% | [7] 34.4% | [9] 12.4% | [10] 26.6%

C=CCn1c(SCC(=O)Nc2ccc(C(=O)/C=C/c3ccc(Cl)cc3)cc2)nnc1-c1ccc(Br)cc1
inactive: [1] 76.4% | [2] 101% | [3] 80.3% | [4] 67.9% | [5] 83.3% | [6] 78.3% | [7] 74.5% | [8] 74.6% | [9] 79.7% | [10] 63.1%

CCN(C)S(=O)(=O)Nc1cccc(Nc2ncnc3cc(NC(=O)CCl)ccc23)c1Cl
active: [3] -27.9% | [4] -87.4% | [5] 1.2% | [6] -67.8% | [7] -15.4% | [9] 5.63% | [10] 5.41%
inactive: [1] 17.7% | [2] 18.4% | [8] 81.7%

CC(C)COc1nc2c(c(=O)n(C)c(=O)n2C)n1C
inactive: [1] 36.1% | [2] 95.1% | [3] 99.8% | [4] 94.7% | [5] 105% | [6] 102% | [7] 107% | [8] 84.7% | [9] 97.5% | [10] 93.3%

C#CCOC(=O)/C=C/c1cn(-c2ccccc2)nc1-c1ccc(OC)cc1
inactive: [1] 90.4% | [2] 93.4% | [3] 77.3% | [4] 54% | [5] 91.6% | [6] 77% | [7] 67.6% | [8] 81.7% | [9] 97.5% | [10] 75.8%

N#Cc1nc(-c2ccc(F)cc2)oc1S(=O)(=O)N1CCCCC1
active: [5] -69.8% | [6] 3.58% | [9] 1.84% | [10] -6.66%
inactive: [1] 81.1% | [2] 98.5% | [3] 80.2% | [4] 84.8% | [7] 91% | [8] 112%

N#Cc1nc(-c2ccccc2)oc1S(=O)(=O)N1CCN(c2ccccc2)CC1
inactive: [1] 84.4% | [2] 116% | [3] 88% | [4] 84.5% | [5] 104% | [6] 102% | [7] 109% | [8] 95.1% | [10] 12.2%
active: [9] 2.42%

CCCC/C=C/[C@@H]1C[C@H]1CCO
inactive: [1] 98.7% | [2] 101% | [3] 94.3% | [4] 87% | [5] 96.4% | [6] 104% | [7] 98.9% | [8] 102% | [9] 101% | [10] 103%

Cc1cc(N2CCCCC2)cc(C)c1-c1csc(NC(=O)c2ccncc2)n1
inactive: [1] 95.6% | [2] 32.9% | [3] 49.1% | [4] 36.9% | [5] 77.3% | [6] 56.8% | [7] 49.5% | [8] 42.9% | [9] 47.3% | [10] 43.7%

CCCNc1nc2ccccc2c2c1S(=O)(=O)c1ccc(Cl)cc1C2=O
active: [1] 8.94% | [3] -1.38% | [9] -5.94% | [10] 4.02%
inactive: [2] 25.8% | [4] 10.9% | [5] 17.3% | [6] 10.7% | [7] 18.2% | [8] 31.1%

Cc1nc2sc(C(=O)Nc3cccc(Br)c3)c(N)c2cc1C(O)c1ccccc1 (stereo not given)
active: [8] 5.68%
inactive: [1] 47.2% | [2] 48.5% | [3] 22.4% | [4] 48.4% | [5] 58% | [6] 33.2% | [7] 46.4% | [9] 15.7% | [10] 17.1%

COc1cc2c(c(OC)c1OC)CCC(c1cccc(C(=O)Nc3cccc(Cl)c3)c1)O2 (stereo not given)
inactive: [1] 58.3% | [2] 64.2% | [3] 50% | [4] 40.8% | [5] 70.4% | [6] 65.4% | [7] 84.8% | [9] 37.8% | [10] 30.4%
active: [8] 6.84%

Nc1ncc(-c2ccc3ncnc(Nc4cccc(Cl)c4)c3c2)cn1
inactive: [1] 50.1% | [3] 45.9% | [4] 26.2% | [6] 21.5% | [7] 25.6% | [9] 40.5% | [10] 21.7%
active: [2] 1.79% | [5] -14.8% | [8] -9.82%
